Experiment in all cases: NCI-60 one-dose screen, 48 h (100 = growth as untreated, 0 = no growth, -100 = all killed)
One test deals with HCT-15 colon. The conditions noted are these: 10 µM unless noted.
In another test the test system is HT29 colon. The conditions noted are these: 10 µM unless noted.
For the next test, the system named is SNB-75 CNS. Conditions: 10 µM unless noted.
In the next test the test system is SNB-19 CNS. The conditions noted are these: 10 µM unless noted.
The test system of the next test is U251 CNS. Conditions: 10 µM unless noted.
In the next test the test system is PC-3 prostate. The conditions noted are these: 10 µM unless noted.
The next test relates to SK-MEL-5 melanoma. Conditions: 10 µM unless noted.
The subject of another test is UACC-62 melanoma. Conditions: 10 µM unless noted.
Another test relates to SK-MEL-28 melanoma. Conditions: 10 µM unless noted.
A further test relates to SK-MEL-2 melanoma. The conditions noted are these: 10 µM unless noted.
For a further test, the system named is EKVX NSCLC. Conditions: 10 µM unless noted.
For another test, the system named is SN12C renal. The conditions noted are these: 10 µM unless noted.
The next test deals with UO-31 renal. Conditions: 10 µM unless noted.
For a further test, the system named is TK-10 renal. Conditions: 10 µM unless noted.
The subject of the next test is ACHN renal. Conditions: 10 µM unless noted.
Another test relates to CAKI-1 renal. The conditions noted are these: 10 µM unless noted.
In the next test the test system is A498 renal. The conditions noted are these: 10 µM unless noted.
In another test the test system is CCRF-CEM leukemia. The conditions noted are these: 10 µM unless noted.
The subject of another test is MOLT-4 leukemia. The conditions noted are these: 10 µM unless noted.
A further test relates to LOX IMVI melanoma. Conditions: 10 µM.

This is part of a sample that, as a whole, favours compounds with a hit. Of some 83,000 tested, about 20% had one in any assay.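 48-hour exposure, single concentration, 96-well plates; percent growth endpoint where 0 means no net growth. Active: below 10.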 Unmarked numbers belong to inactive results. Activity calls are given as the source filed them.

Turning to `C=C1CC[C@@H]2[C@]3(C)COC(c4cn(-c5ccccc5)nc4-c4cccc([N+](=O)[O-])c4)O[C@@H]3CC[C@@]2(C)[C@@H]1C/C=C1/C(=O)OC[C@H]1O` (some centres not stated), the growth is -74.2% (active) in the test on HCT-15 colon; -59.7% (active) in the test on HT29 colon; 109% in the test with SNB-75 CNS; 23.5% in the test with SNB-19 CNS; -73.9% (active) in the test with U251 CNS; 16.5% in the test on PC-3 prostate. The growth in the test with SK-MEL-5 melanoma was -99.6% (active); in the test with UACC-62 melanoma, -71.7% (active); in the test with SK-MEL-28 melanoma, -47.9% (active); with SK-MEL-2 melanoma it was -45.2% (active); in the test on EKVX NSCLC it was -0.625% (active); in the test on SN12C renal it was 3.71% (active). For the same molecule, the growth in the test with UO-31 renal is 12.2%; in the test with TK-10 renal, 36.9%; in the test with ACHN renal it was -74.5% (active); in the test with CAKI-1 renal, 38.7%; in the test on A498 renal it was 105%; with CCRF-CEM leukemia, -1.81% (active). The growth in the test with MOLT-4 leukemia was -3.81% (active).

Take `N/C(=N\c1nc2ccccc2s1)NC(=O)NCCCCCCO`: the growth in the test on HCT-15 colon is 57.7%; in the test on HT29 colon it was 76.2%; in the test with SNB-75 CNS, 20.6%; in the test with SNB-19 CNS it was 51.6%; in the test with U251 CNS, 69%; with PC-3 prostate it was 47.3%. For the same molecule, the growth in the test on SK-MEL-5 melanoma was -3.23% (active); with UACC-62 melanoma, 49.1%; with SK-MEL-28 melanoma it was 76.5%; with SK-MEL-2 melanoma, 50.1%; with EKVX NSCLC, 19.6%; with SN12C renal it was 45.5%. Also, the growth in the test with UO-31 renal was 43.5%; in the test with TK-10 renal, 51.2%; in the test on ACHN renal it was 39.5%; in the test with CAKI-1 renal, 32%; in the test with A498 renal, 61%; in the test on CCRF-CEM leukemia it was 60.3%. Besides, in the test on MOLT-4 leukemia, the growth was 4.34% (active).

Take `Cn1cc(-c2nnc(N)nc2-c2c[nH]c3ccccc23)c2cccnc21`: the growth with HCT-15 colon was 28.9%; in the test on HT29 colon, 17.2%; with SNB-75 CNS it was 28.5%; in the test on SNB-19 CNS, 51.6%; in the test on U251 CNS, 41.6%; in the test with PC-3 prostate, 57.8%. Moreover, the growth is 24.4% in the test with SK-MEL-5 melanoma; 33.9% with UACC-62 melanoma; 55% in the test with SK-MEL-28 melanoma; 24.3% in the test on SK-MEL-2 melanoma; 62.3% in the test on EKVX NSCLC; 50.6% with SN12C renal. Moreover, the growth in the test on UO-31 renal was 48%; in the test on TK-10 renal, 91.5%; in the test with ACHN renal, 56.9%; with CAKI-1 renal, 43.2%; in the test with A498 renal, 86.4%; in the test on CCRF-CEM leukemia it was 34.6%. Moreover, in the test on MOLT-4 leukemia, the growth was 26.7%.

Consider `O=C1NC(=O)/C(=C/c2ccccc2OCc2cc3ccccc3nc2Cl)S1`, for which the growth with HCT-15 colon was 84%; in the test with HT29 colon, 108%; with SNB-75 CNS, 46.9%; in the test with SNB-19 CNS it was 39.2%; in the test with U251 CNS, 58%; in the test on PC-3 prostate, 112%. Further, the growth with SK-MEL-5 melanoma is 67.6%; with UACC-62 melanoma, 52%; in the test with SK-MEL-28 melanoma, 102%; in the test on SK-MEL-2 melanoma, 88.6%; in the test with EKVX NSCLC it was 88%; with SN12C renal, 81.4%. The growth with UO-31 renal was 71.9%; in the test with TK-10 renal it was 97.7%; in the test with ACHN renal it was 86.2%; in the test with CAKI-1 renal it was 82.3%; with A498 renal, 122%; in the test on CCRF-CEM leukemia, 53.9%. The growth in the test with MOLT-4 leukemia was 85.3%.

Turning to `Brc1ccc(-c2n(Cc3ccc4ccccc4c3)c(-c3ccccc3)c(-c3ccccc3)[n+]2Cc2ccc3ccccc3c2)cc1`, the growth in the test on HCT-15 colon was -85.4% (active); in the test with HT29 colon, -98.9% (active); in the test on SNB-75 CNS, -97.9% (active); in the test with SNB-19 CNS, -93.4% (active); in the test with U251 CNS, -97.8% (active); in the test on PC-3 prostate, -29.3% (active). Also, the growth with SK-MEL-5 melanoma was -98.6% (active); with UACC-62 melanoma it was -88.8% (active); in the test on LOX IMVI melanoma it was -92.6% (active); with SK-MEL-28 melanoma, -96.3% (active); with SK-MEL-2 melanoma it was -90.1% (active); in the test with SN12C renal, -85.4% (active). Moreover, the growth in the test with UO-31 renal is -79% (active); in the test with TK-10 renal, -92.5% (active); in the test on ACHN renal, -100% (active); in the test with CAKI-1 renal it was -97% (active); in the test with A498 renal, -94% (active); with MOLT-4 leukemia, -5.89% (active).

Turning to `CC1=C(C(=O)c2ccccc2)C(c2ccc(-n3cncn3)cc2)n2c(nc3ccccc32)N1` (configuration not stated), the growth in the test on HCT-15 colon is 83.9%; in the test with HT29 colon, 93.7%; in the test on SNB-75 CNS, 76.4%; with SNB-19 CNS, 74.9%; in the test on U251 CNS, 71.7%; in the test with PC-3 prostate it was 78.7%. Also, the growth was 89.7% in the test with SK-MEL-5 melanoma; 70.6% in the test with UACC-62 melanoma; 106% in the test with SK-MEL-28 melanoma; 101% in the test on SK-MEL-2 melanoma; 64.4% in the test on EKVX NSCLC; 79.4% in the test on SN12C renal. Also, the growth in the test with UO-31 renal was -22.7% (active); with TK-10 renal it was 104%; in the test on ACHN renal it was 88.8%; in the test on CAKI-1 renal, 62.8%; with A498 renal it was 113%; in the test on CCRF-CEM leukemia, 70.9%. Moreover, the growth in the test on MOLT-4 leukemia was 66.9%.

Consider `Cc1cc(C)cc(C(=O)Nc2cccc(-c3cn(-c4ccc(S(N)(=O)=O)cc4)nn3)c2)c1`, for which the growth in the test on HCT-15 colon is 79%; in the test on HT29 colon it was 80.4%; with SNB-75 CNS it was -7.62% (active); in the test with SNB-19 CNS it was -27.9% (active); in the test with U251 CNS, 10.9%; in the test with PC-3 prostate it was 83%. Besides, the growth is 24.4% with SK-MEL-5 melanoma; 12.2% in the test with UACC-62 melanoma; 62.4% in the test with SK-MEL-28 melanoma; 12.8% in the test with SK-MEL-2 melanoma; 55.7% in the test with EKVX NSCLC; 32.6% with SN12C renal. The growth with UO-31 renal is 68.2%; in the test with TK-10 renal, -9.72% (active); in the test with ACHN renal, 22.5%; with CAKI-1 renal, 59.7%; with A498 renal it was -13.4% (active); in the test with CCRF-CEM leukemia, 30.4%. For the same molecule, in the test with MOLT-4 leukemia, the growth is 25.3%.

Values taken from PubChem BioAssay (NCI).
